# Assay outcomes (PubChem)
# D2 ag-1: HTS Assay for Allosteric Agonists of the Human D2 Dopamine Receptor: Primary Screen for Agonists | D(2) dopamine receptor (Homo sapiens), P14416 | hit rate 0.53% among 340,000 | HEK293 T-REx D2 cells, calcium flux agonist mode | activation, % at 2 µM;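 active = activation over 3 SD above normal in the single-dose calcium agonist read, cut at about 30% in these data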; note: 0% is about no effect
# Target sequence (P14416 whole entry, looked up): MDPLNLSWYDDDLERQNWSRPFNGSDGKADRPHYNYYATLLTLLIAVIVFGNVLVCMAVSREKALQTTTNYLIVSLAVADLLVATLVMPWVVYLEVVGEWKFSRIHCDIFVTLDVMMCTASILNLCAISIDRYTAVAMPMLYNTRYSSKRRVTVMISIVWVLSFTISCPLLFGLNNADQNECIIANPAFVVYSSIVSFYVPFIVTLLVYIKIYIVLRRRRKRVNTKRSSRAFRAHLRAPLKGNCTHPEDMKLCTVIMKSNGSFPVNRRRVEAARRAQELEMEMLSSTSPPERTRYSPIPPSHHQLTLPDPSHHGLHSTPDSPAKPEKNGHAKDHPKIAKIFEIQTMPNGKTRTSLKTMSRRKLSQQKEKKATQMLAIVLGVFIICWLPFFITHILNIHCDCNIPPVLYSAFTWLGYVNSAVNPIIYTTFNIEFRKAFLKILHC
#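 Tetracycline-induced HEK293 Trex cells with D2 receptor force-coupled to calcium signaling, plated overnight at 30 C and loaded with no-wash calcium dye. Calcium flux read kinetically for 180 s after compound addition; responses flag agonists.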
# D2 PAM-1: Beta-Arrestin HTS for Positive Allosteric Modulators of the Human D2 Dopamine Receptor: Potentiators | D(2) dopamine receptor (Homo sapiens), P14416 | DiscoveRx D2 beta-arrestin cells, luminescence, 90 min; 100% = 57 uM dopamine signal | potentiation, % (concentration not given with the values) | hit rate 0.23% among 360,000 | AID 624464, 2012; in the data active = potentiation above about 50%; inconclusive = mostly about 30% to 49%
#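 D2 cells co-treated with compound plus 50 nM dopamine (EC20) for 90 min at 37 deg C to detect potentiation. Beta-arrestin recruitment was read as enzyme-fragment luminescence after 1 h at ambient temperature. Full response was set by 57 uM dopamine.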
# D2 antag: HTS Assay for Allosteric Antagonists of the Human D2 Dopamine Receptor: Primary Screen for Antagonists; hit rate 2% among 340,000; D(2) dopamine receptor (Homo sapiens), P14416; HEK293 TREx D2 cells, calcium flux, dopamine EC80; inhibition, % at 10 µM; in the data active = inhibition above about 30%; inactive = below that, where a call was filed; note: 0% is about no effect
#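 Antagonism is scored as inhibition of an EC80 dopamine-evoked calcium signal in a force-coupled, tetracycline-inducible HEK293 T-REx D2 line, with compound present 180 s before agonist.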
# D2 PAM-2: HTS Assay for Positive Allosteric Modulators of the Human D2 Dopamine Receptor: Primary Screen for Potentiators. D(2) dopamine receptor (Homo sapiens), P14416. HEK293 T-REx D2, calcium flux, EC20 dopamine potentiation. potentiation, % at 10 µM. hit rate 0.34% among 340,000. AID 485347, 2010;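 active = potentiation over 3 SD above the plate norm, cut at about 30% in these data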; note: 0% is about no effect
#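 Primary screen. Calcium kinetics in induced HEK293 T-REx D2 cells: compound pre-addition 180 s, EC20 dopamine, 180 s more.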
# D2 ag-2: Beta-Arrestin HTS for Positive Allosteric Modulators of the Human D2 Dopamine Receptor: Agonists | D(2) dopamine receptor (Homo sapiens), P14416 | DiscoveRx PathHunter D2 beta-arrestin, luminescence, 90 min; 100% = 57 uM dopamine signal | activation, % (concentration not given with the values) | hit rate 0.084% among 360,000 | AID 624465, 2012; in the data active = activation above about 40%; inconclusive = between about 15% and that limit
#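 DiscoveRx PathHunter D2 beta-arrestin cells (2,100/well) attached overnight, then compound-stimulated 90 min at 37 C in HBSS/10 mM HEPES/0.1% Tween-20 buffer; beta-galactosidase complementation read by luminescence after 1 h at ambient temperature. Dopamine 57 uM final (EC100) as control.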
# The depositor's hits bear a star; ? = inconclusive; · = no result given. An excerpt weighted towards active compounds, which were near 2.4% of everything screened.
SMILES,D2 ag-1,D2 PAM-1,D2 antag,D2 PAM-2,D2 ag-2
c1ccc(-c2cn3c(n2)SCC3)cc1,-1,-18,4,30*,-3
N#Cc1cc(NCC2CCCO2)c([N+](=O)[O-])cc1C#N (stereo not drawn),1,50*,-4,4,6
NC1=NC[C@H](Cc2ccc(O)cc2)N1CCc1cccc(F)c1,0,-8,39*,4,-2
O=C1Cc2cc(S(=O)(=O)NCc3ccccc3Cl)cc3c2N1CCC3,0,-3,11,34*,-2
COc1ccc(Cn2c(O)c(C=Nc3ccccc3C(=O)O)c3ccccc3c2=O)cc1,0,5,32*,4,5
COc1ccccc1C(=O)Nc1ccnn1C1CCN(Cc2cn(C)c3ccccc23)CC1,0,-10,62*,-23,3
CCOc1ccc(NC(=O)Nc2cc(C(C)C)ccc2C)cc1,-1,·,31*,-23,·
COc1cccc(-n2sc3c(c2=S)-c2cc(OC)ccc2NC3(C)C)c1,0,2,-7,6,-1
O=C1CSC(c2cccnc2)N1CCc1ccccn1 (stereo not drawn),-2,-10,55*,-3,-5
CCNC(=O)C1(C)CCN(C(=O)c2c(F)cccc2F)C1 (stereo not drawn),·,-14,·,·,-2
CCc1ccc(OCC(=O)Nc2cc(-c3nc4cc(C)ccc4o3)ccc2C)cc1,0,·,·,0,·
O=C(c1cccc(S(=O)(=O)N2CCCCC2)c1)N1CCOCC1,0,-13,10,-1,-3
O=C(CCNC(=O)N1CC(=O)Nc2ccccc21)Nc1ccc(Br)cc1F,0,-28,55*,0,-8
CCN(CC(=O)NCc1ccc(Cl)cc1)C(=O)COc1cccc(Cl)c1,1,-62,33*,-9,-6
Cc1ccc(NC(=O)C2CC(=O)NC(N3CCCCC3)=N2)cc1Cl (stereo not drawn),-1,-28,71*,-19,-3
O=C(OCn1nnc2ccccc2c1=O)C1CCN(S(=O)(=O)c2cccs2)CC1,-1,-3,-11,74*,-4
COc1ccc(CNC(=O)Cc2ccc(NC(=O)N3CCSc4ncccc43)cc2)cc1OC,1,·,·,6,·
O=C(CCn1c(=O)c2ccccc2n(Cc2cccc(Cl)c2)c1=O)NCCc1ccccc1,0,·,·,21,·
CCOCCCNCc1ccc(OCCC(C)C)c(OC)c1,-1,-8,35*,-9,-6
CSc1ccc(/C=C/C(=O)OCC(=O)c2ccc[nH]2)cc1,1,-6,50*,13,-4
C[C@@H](CN1C2=NC[C@H](C)N2C[C@H]1Cc1ccc(O)cc1)NC(=O)CCC1CCCCC1,0,-33,52*,-18,-4
O=S(=O)(CC(O)(c1ccccc1)c1ccccc1)CC(O)(c1ccccc1)c1ccccc1,·,-1,·,·,-1
CCC(C)(C)NC(=O)c1ccc2c(c1)S(=O)(=O)c1ccccc1C2=O,0,71*,-14,17,-1
O=C(NCCCN1CCCC1=O)Nc1ccc(Cl)cc1,·,-7,·,·,0
Cc1ccc2nc(Nc3ccccc3)c(C=O)c(=O)n2c1,0,20,-1,37*,6
OCCN1CCN(C(=S)c2ccc(Br)cc2)CC1,0,-11,55*,-7,-3
COc1ccc(NC(=O)C(CC(C)C)NC(=O)C2CCCCC2)cc1 (stereo not drawn),·,·,·,-1,·
COc1ccc(-c2nn(-c3ccccc3C)cc2CNCc2cccnc2)cc1F,-2,-8,39*,-25,-2
C[C@@H]1CN([C@@H](C)CO)S(=O)(=O)c2ccc(Br)cc2O[C@H]1CN(C)C(=O)c1ccccc1,·,-9,·,·,-7
